Reference: PubChem BioAssay (NCATS)
Several values for one entry are separate records, joined by “and”; a condition that tells them apart may be missing. Equal entries are not always repeated. Results filed as inconclusive are left out. Activity calls are given as the source filed them. Calls follow the shape of the dose curve; as a rule, active = well fitted activation curve with a large enough effect; inconclusive = small, poorly fitted or top-dose-only effect; inactive = no such curve, though single readings can be large or run the other way.

biological target: Cellular tumor antigen p53 (Homo sapiens) (UniProt P04637); assay: Primary qHTS for small molecule compounds that upregulate eGFP-tagged delta133p53alpha (in N-terminal) cells. (AID 2060322); conditions: NCI-H358 eGFP-delta133p53alpha fluorescence, 24 h; activation: hits give high values; also: nearly all actives have a fitted effect of over 75% in size;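 as to activation: cells pre-induced with doxycycline then dosed without doxycycline; series mostly up to about 56 µM; 0% = DMSO vehicle and 100% = reference activator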
Sequence (P04637 whole entry, looked up): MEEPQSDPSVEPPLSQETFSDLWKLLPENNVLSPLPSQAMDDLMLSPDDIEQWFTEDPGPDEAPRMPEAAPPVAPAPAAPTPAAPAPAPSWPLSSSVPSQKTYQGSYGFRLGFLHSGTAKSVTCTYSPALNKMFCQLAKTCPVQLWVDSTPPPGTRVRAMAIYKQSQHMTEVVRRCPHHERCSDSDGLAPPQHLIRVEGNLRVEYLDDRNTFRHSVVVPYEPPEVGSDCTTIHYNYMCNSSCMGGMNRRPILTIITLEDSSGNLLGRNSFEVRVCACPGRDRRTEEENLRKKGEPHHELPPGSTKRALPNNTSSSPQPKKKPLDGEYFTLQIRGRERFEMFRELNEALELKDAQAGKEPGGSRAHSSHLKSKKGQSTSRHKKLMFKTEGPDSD
Method in brief: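 NCI-H358 cells pre-induced 24 h with 10 ng/ml doxycycline for eGFP-delta133p53alpha, plated dox-free and exposed 24 h at 37C to titrated compounds. Fixed, Hoechst-stained; gated GFP peak intensity by laser scanning cytometry, normalized to DMSO (0%) and 57.5 uM 5-azacytidine (100%).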
Potency is read from the fitted curve at half-maximal effect.

| Structure (SMILES) | activation | Potency |
| --- | --- | --- |
| CCCCC1C(=O)N(c2ccccc2)N(c2ccccc2)C1=O | 10% (inactive) and 16.7% (inactive) |  |
| NC(CO)C(=O)NNCc1ccc(O)c(O)c1O (stereo unspecified) | -10.9% (inactive) and -15.4% (inactive) and 9.06% (inactive) |  |
| OCCN1CCN(CCCN2c3ccccc3Sc3ccc(C(F)(F)F)cc32)CC1 | 21.2% (inactive) and 6.21% (inactive) and -4.78% (inactive) |  |
| COc1ccc(CCC(=O)c2c(O)cc(O[C@@H]3O[C@H](CO)[C@@H](O)[C@H](O)[C@H]3O[C@@H]3O[C@@H](C)[C@H](O)[C@@H](O)[C@H]3O)cc2O)cc1O | 8.33% (inactive) |  |
| COc1cc2nc(N3CCN(C(=O)c4ccco4)CC3)nc(N)c2cc1OC | 2.51% (inactive) and 14.7% (inactive) and 81.5% (inactive) |  |
| Nc1nc2ccc(OC(F)(F)F)cc2s1 | -8.55% (inactive) and 47.5% (inactive) |  |
| O=C(CCN1CCN(C(=O)OCc2cc(Cl)cc(Cl)c2)CC1)c1ccc2[nH]c(=O)oc2c1 | 10.1% (inactive) |  |
| CCN(CC)CCOCCOC(=O)C(CC)(CC)c1ccccc1 | -4.3% (inactive) |  |
| COc1cc2nc(N3CCN(C(=O)C4COc5ccccc5O4)CC3)nc(N)c2cc1OC (stereo unspecified) | 6.69% (inactive) and -16.6% (inactive) and -33.1% (inactive) |  |
| CNCCC=C1c2ccccc2CCc2ccccc21 | 33% (inactive) |  |
| O=C(Nc1cc(C(F)(F)F)cc(C(F)(F)F)c1)c1cnc(Cl)nc1C(F)(F)F |  | 30.1 µM (active) |
